Compounds with a hit are over-represented: about 1.1% of the library has one in this group of screens.
HttQ103 aggreg: reduces HttQ103-GFP aggregates in PC12 cells. PC12 HttQ103-GFP aggregates, Acumen cytometry, 40 h. Potency, µM (doses to about 46.1 µM), inactives show top-dose activity change, negative = inhibition, actives largely listed as inhibitors. hit rate 1.1% among 220,000; further: potency means the concentration at half of the fitted maximal effect; on the % scale 0 is the no-effect control and ±100 the full control effect; nearly all actives have a fitted effect of over 60% in size
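Read-out: GFP aggregate count by laser scanning cytometer (488 nm excitation, 500-530 nm emission, 1–25 µm objects >6 SD above background). Cells: PC12, inducible HTTex1-Q103-GFP, 100 nM tebufenozide; compounds titrated.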
Lamin A splicing: modulators of lamin A splicing; hit rate 0.01% among 200,000; HeLa LMNA splicing GFP/RFP minigene ratio, 48 h; Potency, µM (highest dose often 46.1 µM), for the others: top-dose ratio change, negative = inhibition, usual class: inhibitors; active means well fitted inhibition curve with a large enough effect in the signal ratio, with a control signal flat, not every such curve was filed as active; inconclusive means small, poorly fitted or top-dose-only effect, or effect the other way, or a change in a side signal; the % refers to the signal ratio; further: potency means the concentration at half of the fitted maximal effect; on the % scale 0 is the no-effect control and ±100 the full control effect
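Read-out is the ratio of GFP to DsRed2 object intensity, acquired by 488 nm laser-scanning cytometry on HeLa lamin A-EGFP minigene reporter cells. Compound incubation 48 hrs at 37 °C in Opti-MEM with 2% FBS; DMSO 0.5% final.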
NPSR antagonist: antagonists of human neuropeptide S receptor cAMP signaling; CHO-NPSR cells, cAMP TR-FRET, antagonist mode; hit rate 1% among 220,000; Potency, µM (doses to about 38.3 µM), without a hit: at the highest dose activity change, negative = inhibition, hits mostly inhibitors; AID 1461; further: potency means the concentration at half of the fitted maximal effect; on the % scale 0 is the no-effect control and ±100 the full control effect; nearly all actives have a fitted effect of over 50% in size
Target sequence (Q6W5P4 whole entry, looked up): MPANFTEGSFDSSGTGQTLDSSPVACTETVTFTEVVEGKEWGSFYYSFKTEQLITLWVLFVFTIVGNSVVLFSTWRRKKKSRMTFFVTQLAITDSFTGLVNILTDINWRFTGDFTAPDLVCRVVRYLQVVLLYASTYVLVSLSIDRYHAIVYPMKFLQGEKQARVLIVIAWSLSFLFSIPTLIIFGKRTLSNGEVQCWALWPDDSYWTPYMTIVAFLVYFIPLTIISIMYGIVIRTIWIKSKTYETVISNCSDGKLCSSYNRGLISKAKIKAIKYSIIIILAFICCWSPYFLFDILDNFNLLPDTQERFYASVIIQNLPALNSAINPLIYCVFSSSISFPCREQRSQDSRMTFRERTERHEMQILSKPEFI
HTT cytoprotect: cytoprotection in Huntington HTT-Q103 PC12 cell model | AID 1471 | Potency, µM (doses to about 56.4 µM), for inactives: cytoprotection (ATP increase), usual class: activators | PC12 HTT-Q103 induced, cytoprotection, ATP luminescence, 40 h | hit rate 0.14% among 230,000; further: potency means the concentration at half of the fitted maximal effect; % of control where 0% means no effect; nearly all actives have a fitted effect of over 45% in size
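Readout: ATPlite luminescence (ATP level). Model: stable PC12, inducible Htt exon1 Q103-GFP. Inducer: tebufenozide, 100 nM final. Compounds: dose series. No G418 in medium.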
MBNL1-CUG inh: inhibitors of human MBNL1 binding to CUG repeat RNA | hit rate 0.036% among 280,000 | Q9NR56 | TR-FRET MBNL1-His/biotin-(CUG)12 binding, 665/545 ratio | Potency, µM (top dose mostly 57.5 µM), inactives show top-dose activity change, negative = inhibition, actives largely listed as inhibitors; active means well fitted inhibition curve with a large enough effect in the signal ratio, with a control signal flat, not every such curve was filed as active; inconclusive means small, poorly fitted or top-dose-only effect, or effect the other way, or a change in a side signal; inactive means no such curve, though single readings can be large or run the other way; the % refers to the signal ratio; further: potency means the concentration at half of the fitted maximal effect; on the % scale 0 is the no-effect control and ±100 the full control effect
Target sequence (Q9NR56 whole entry, looked up): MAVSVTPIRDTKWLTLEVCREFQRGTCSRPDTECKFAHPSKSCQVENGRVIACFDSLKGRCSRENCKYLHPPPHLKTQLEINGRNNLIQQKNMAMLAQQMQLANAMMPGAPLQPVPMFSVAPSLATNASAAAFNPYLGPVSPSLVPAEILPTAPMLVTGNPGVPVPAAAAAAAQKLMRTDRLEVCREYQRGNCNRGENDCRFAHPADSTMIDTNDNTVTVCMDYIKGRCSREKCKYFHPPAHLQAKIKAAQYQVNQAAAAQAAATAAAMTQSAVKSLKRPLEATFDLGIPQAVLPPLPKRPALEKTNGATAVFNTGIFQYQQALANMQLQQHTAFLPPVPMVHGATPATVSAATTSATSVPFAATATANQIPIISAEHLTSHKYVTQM
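TR-FRET between His-tagged MBNL1 and biotin-(CUG)12 RNA, detected with Tb anti-His antibody (0.055 ng/ul) and streptavidin-XL665 (5 nM), 60 min at room temperature. Compounds titrated 92 nM to 58 uM; 665/545 nm ratio normalized to buffer and complex controls.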
CBFb-RUNX1 inh: blocks binding between human CBF-beta and RUNX1; AlphaScreen CBFb-His/RUNX1-biotin binding, biochemical; Potency, µM (doses to about 59.8 µM), without a hit: at the top dose activity, negative = inhibition, most hits filed as inhibitors; 230,000 tested, under 10 active; AID 1477; further: % of control where 0% means no effect
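Inhibition was taken as any reduction in AlphaScreen signal from the CBF-beta–RUNX1 pair (His and biotin tags, 30 nM each), measured after compound (15 min) and bead (90 min) incubations at room temperature.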
Starred values were filed as active, the others as inactive; u = inconclusive; x = not tested or not shown; [ ] = remark or other dose. Unless noted, the call rests on the fitted dose curve; in most records, active means well fitted curve in the direction sought with a large enough effect; inconclusive means small, poorly fitted or top-dose-only effect, or another doubt; inactive means no such curve, though single readings can be large; an effect the other way counts as inactive or inconclusive.

SMILES	HttQ103 aggreg	Lamin A splicing	NPSR antagonist	HTT cytoprotect	MBNL1-CUG inh	CBFb-RUNX1 inh
NC1=NC[C@H](CC2CCCCC2)N1CCc1cc(C(F)(F)F)cc(C(F)(F)F)c1	-5%[9.22 µM]	x	10µM*	-10%[10 µM]	3%	22%
COc1ccc(C(=O)[C@H]2[C@H]3[C@@H](C(=O)[C@@H]4OC[C@H]3O4)[C@H]3C=Cc4ccccc4N32)c(OC)c1	x	x	x	-3%	x	x
O=S(=O)(Nc1nc2ccccc2nc1N1CCc2ccccc2C1)c1ccc(Br)cc1	7.1µM*	u	-42%	-38%[10 µM]	x	-10%
CCOC(=O)c1ccc(NC(=O)C2COc3ccccc3O2)cc1 (configuration not stated)	x	x	x	x	-7%	x
O=C(O)CCc1cc(I)c(O)c(I)c1	x	x	x	15%	x	8%
O=C(Nc1ccc(Cl)c(Cl)c1)OCc1cncs1	11µM*	-14%	8%[46.1 µM]	6%	-1%	11%
CCCCN1/C(=C/c2ccc3ccccc3[n+]2CC)Sc2ccccc21	2.5µM*	u	-51%	-59%[10 µM]	u	-4%
CCCCc1nc(SCC(=O)Nc2cc(C)on2)n[nH]1	-8%	-7%	-1%[46.1 µM]	-2%[10 µM]	2%	4%
CC(C)OC(=O)CSc1nc(N)c(C#N)c(-c2cccs2)c1C#N	1%	u	4%[46.1 µM]	19%	167%	10%
C=C(C)C(=O)OC1(C(F)(F)F)Oc2cc(C)ccc2NC1=O (configuration not stated)	u	u	10µM*	37%	0%	5%
O[Si@](CCCN1CCCCC1)(c1ccc(F)cc1)C1CCCCC1	x	x	x	8%[1.9 µM]	x	x
Cc1cc(NC(=O)CCCS(=O)(=O)c2nc(-c3cccs3)cc(C(F)(F)F)n2)no1	10µM*	-6%	u	-88%	27%	-6%
O=Cc1ccccc1Oc1ccccc1	-7%	u	-14%[46.1 µM]	6%[10 µM]	-5%	12%
CS(=O)(=O)n1nc(-c2ccc(Cl)cc2)nc1N	18%[9.22 µM]	-8%[46 µM]	-7%	16%[10 µM]	-6%	8%
CCc1ccc(S(=O)(=O)/N=C2/C=C(Sc3ncn[nH]3)C(=O)c3ccccc32)cc1	3.5µM*	u	10µM*	-80%[10 µM]	u	u
COc1ccc(N(Cc2ccccc2)C(=O)CSc2nnc(Cn3nnc4ccccc43)o2)cc1	u	u	-20%[46.1 µM]	-12%	1%	-4%
Cc1c(C(=O)NCc2ccc3c(c2)OCO3)sc2nc(-c3ccc(F)cc3)cn12	0.89µM*	-4%	-11%[46.1 µM]	11%	-2%	6%
Cc1nn(Cc2ccc(Cl)c(Cl)c2)c(C)c1NC(=O)c1cc(CC(C)C)on1	10µM*	u	u	15%	-5%	19%
CCOC(=O)CNC(=O)c1cc2c(=O)n3cccc(C)c3nc2n1C	x	16%[46 µM]	x	x	x	x
Cc1ccc(S(=O)(=O)N2CCc3nc(-c4ccccc4)c4c(c3C2)CO[C@@H](C)C4)cc1	x	15%[9.22 µM]	x	9%[10 µM]	x	0%[13.1 µM]
COc1ccc(-c2cc([C@H](O)[C@@H]3CCCCN3)c3ccccc3n2)cc1	x	x	x	-12%[10 µM]	x	x
O=c1cc(-c2ccccc2Cl)oc2c([N+](=O)[O-])c(O)cc(O)c12	1.8µM*	u	-15%	u	-16%	-22%[89.1 µM]
Cn1cc(-c2cc3n(n2)CCC(=O)N3CC(=O)NCc2ccc(Cl)cc2)c2ccccc21	x	-11%[46 µM]	x	x	x	x
O=c1/c(=C\c2ccc3c(c2)OCO3)sc2n1CCCN=2	-2%	16%	-8%[46.1 µM]	-82%[10 µM]	u	6%
COc1ccccc1-n1c(-c2ccccc2)c[n+]2c1CCc1ccccc1-2	2.2µM*	u	-15%	-87%	-3%	8%
SMILES	HttQ103 aggreg	Lamin A splicing	NPSR antagonist	HTT cytoprotect	MBNL1-CUG inh	CBFb-RUNX1 inh
COc1cccc(Nc2nc3ccccc3nc2NS(=O)(=O)c2cccs2)c1	14µM*	u	-23%[46.1 µM]	-77%	-2%	1%
Oc1c(C(c2ccccc2)N2CCN(c3cccc(Cl)c3)CC2)sc2nc(-c3ccco3)nn12 (configuration not stated)	x	-15%[46 µM]	x	x	x	x
COc1ccc(-c2cc(C(F)F)nn2-c2ccc(S(N)(=O)=O)cc2)cc1F	8%	-22%	x	8.9µM*	x	12%
O=C(NCCC1=CCCCC1)C(c1ccccc1)c1ccccc1	-32%	1%	u	-30%	-11%	17%
Cc1ccnc(N2C(=O)c3cccc4c([N+](=O)[O-])ccc(c34)C2=O)c1	18µM*	u	10µM*	-2%[10 µM]	u	6%
CCCCCCCCCCn1c2c(c(=N)c3c1CCC3)CCC2	1µM*	u	u	-108%	8%	4%
Cc1nn(-c2ccccc2)c(N2CCCC2)c1/C=N/NC(=O)c1ccccc1O	u	u	-9%	0%[10 µM]	-9%	-14%
CC(=O)c1cccc(NC(=O)CSc2nc(=O)n(Cc3ccco3)c3c2CCC3)c1	x	-9%[46 µM]	x	x	x	x
COc1ccc(CCN2C(=S)NC3CC2(C)Oc2ccc([N+](=O)[O-])cc23)cc1OC (configuration not stated)	10µM*	u	-25%[46.1 µM]	-81%	u	-22%
CCOc1ccc(C(=O)NCCc2csc(-c3ccc(C(F)(F)F)cc3)n2)cc1OCC	x	-3%[46 µM]	x	x	x	x
CC(=O)c1cccc(NC(=O)C2CCCN(c3nnc(-n4cccc4)s3)C2)c1 (configuration not stated)	x	-13%[46 µM]	x	x	x	x
COc1cc(/C=C/c2nc3cc(Cl)ccc3c(=O)n2-c2ccc(C)cc2C)cc(OC)c1OC	x	10%[46 µM]	x	x	x	x
COc1ccc(S(=O)(=O)Nc2ccccc2C(=O)Nc2nc(-c3ccc(F)cc3)cs2)cc1OC	10µM*	u	-34%	u	x	-12%
COC(=O)C1=C(C)NC(C)=C(C(=O)OC)C1c1ccc(NC(C)=O)cc1	3.2µM*	-17%	0%[46.1 µM]	-24%[0.074 µM]	-5%	1%
O=[N+]([O-])c1cccc(CSc2ncnc3ccccc23)c1	15%	u	-31%	2.2µM*	x	-30%
CCN1C(=O)[C@@H]2[C@H]3C(=CC[C@H]2C1=O)C(=O)[C@H]1OC1[C@H]3O (some centres not stated)	x	x	x	2.8µM*	x	-4%[13.1 µM]
O=C(O)c1ccccc1-c1c2cc(Br)c(=O)c(Br)c-2oc2c(Br)c(O)c(Br)cc12	10µM*	x	x	-23%	x	u
CCNC(=O)[C@@H]1O[C@@H](n2cnc3c(NCc4ccccc4)ncnc32)[C@@H](O)[C@H]1O	x	x	x	-15%[1.9 µM]	x	x

Assay outcomes: PubChem, National Center for Advancing Translational Sciences (NCATS)
